From PubChem BioAssay (NCATS)
Where “and” joins values, the source holds several entries; their conditions need not be identical. Equal entries are not always repeated. Records with an inconclusive call do not appear. Calls of active or inactive are those of the source. Unless noted, calls follow the shape of the dose curve; as a rule, active = well fitted curve in the direction sought with a large enough effect; inconclusive = small, poorly fitted or top-dose-only effect, or another doubt; inactive = no such curve, though single readings can be large; an effect the other way counts as inactive or inconclusive.

How the values were obtained:
[1] = target: Cytochrome P450 2D6 (Homo sapiens) (UniProt P10635); assay: qHTS Assay for Inhibitors and Substrates of Cytochrome P450 2D6 (AID 891); settings: recombinant CYP2D6, luciferin-ME EGE luminescence; series mostly up to 57.1 µM; also: nearly all actives have a fitted effect of over 60% in size; also: potency is read from the fitted curve at half-maximal effect
In short: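 Human CYP2D6 (5 nM) with 30 uM Luciferin-ME EGE (at Km) in 100 mM KPO4, compound preincubated 10 min, then NADPH regeneration system for 60 min at room temperature. Luciferin read by luminescence; normalized to 1.43 uM quinidine.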

[2] = target: Glutathione peroxidase 1 (Homo sapiens) (UniProt P07203); assay: Primary qHTS Assay for Inhibitors of Recombinant Selenoprotein Glutathione Peroxidase 1 (GPX1) (AID 1845191); settings: recombinant GPX1, GR-coupled NADPH fluorescence, 15 min; series mostly up to 48.8 µM; also: nearly all actives have a fitted effect of over 65% in size
In short: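 10 nM GPX1 + cpd, 30 min RT; start w/ 1 mM GSH, 0.5 mM cumene hydroperoxide, 0.5 mM NADPH, 100 nM GR, 0.01% BSA; buffer 50 mM Tris-HCl pH 7.5, 2 mM EDTA, 150 mM NaCl; Fl 340/450, 0 & 15 min.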

[3] = target: Phospholipid hydroperoxide glutathione peroxidase GPX4 (Homo sapiens) (UniProt P36969); assay: Primary qHTS Assay for Inhibitors of Recombinant Selenoprotein Glutathione Peroxidase 4 (GPX4) (AID 1845192); settings: recombinant GPX4, GR-coupled NADPH fluorescence, 15 min; series mostly up to 50 µM; also: nearly all actives have a fitted effect of over 65% in size; also: potency is read from the fitted curve at half-maximal effect
In short: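 NADPH consumption, followed by fluorescence at 340/450 nm between 0 and 15 min, reports GPX4 activity via coupled glutathione reductase (100 nM). Enzyme 200 nM was pre-exposed to compound 30 min; 0.5 mM cumene hydroperoxide and 1 mM GSH served as substrates.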

[4] = Cell Viability - SH-SY5Y (AID 544); settings: SH-SY5Y neuroblastoma cell viability; series mostly up to 92.2 µM;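 also: cells exposed to compound for 40 hours; 0% = DMSO alone and -100% = 100 µM tamoxifen; nearly all actives have a fitted effect of over 55% in size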
In short: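 Cytotoxicity is scored as a concentration-dependent fall in intracellular ATP in human SH-SY5Y cells treated 40 hr in complete culture medium. Potency is expressed as AC50 from a Hill equation fit.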

[5] = MultiTox-Fluor Cytotoxicity Assay - LYMP1-001 - Live Cells (AID 947); settings: LYMP1-001 lymphoblastoid cells, live-cell protease fluorescence viability; series mostly up to 92.2 µM;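 also: 0% = DMSO only and full inhibition = tetraoctylammonium bromide control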
[6] = MultiTox-Fluor Cytotoxicity Assay - LYMP1-002 - Dead Cells (AID 960); settings: LYMP1-002 lymphoblastoid cells, dead-cell protease fluorescence; series mostly up to 46.1 µM;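 also: 0% = DMSO and 100% = tetraoctylammonium bromide; nearly all actives have a fitted effect of over 60% in size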
In short: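 Acute cytotoxicity in a human lymphoblastoid line is scored as rising dead-cell protease signal after 16 hr exposure at 37 C, measured fluorometrically (485/520).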

[7] = Cell Viability - LYMP2-004 (AID 966); settings: LYMP2-004 lymphoblastoid cell viability, qHTS; series mostly up to 92.2 µM;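 also: plate controls were DMSO only for no effect and tetraoctylammonium bromide control for full effect; nearly all actives have a fitted effect of over 65% in size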
In short: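 Acute toxicity is scored as a concentration-dependent drop in intracellular ATP, quantified by luciferase luminescence, in human lymphoblastoid cells exposed to compound for 24 hr. AC50 derives from Hill-equation modelling.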

[8] = Cell Viability - LYMP2-015 (AID 971); settings: LYMP2-015 lymphoblastoid cell viability; series mostly up to 92.2 µM;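 also: 0% = DMSO only and full effect = 92 µM tetraoctylammonium bromide; nearly all actives have a fitted effect of over 55% in size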
In short: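 Acute toxicity was scored as a concentration-dependent drop in intracellular ATP in lymphoblastoid cells after 24 hr compound exposure in complete medium. Detection used CellTiter-Glo luciferase luminescence.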

[9] = Cell Viability - LYMP2-012 (AID 982); settings: LYMP2-012 lymphoblastoid cell viability qHTS; series mostly up to 92.2 µM;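 also: cellular ATP by luciferase luminescence where a drop means cytotoxicity; cells exposed to compound for one day before reading; 0% = DMSO only and full loss = 92 µM tetraoctylammonium bromide; nearly all actives have a fitted effect of over 55% in size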
[10] = Cell Viability - LYMP2-024 (AID 988); settings: LYMP2-024 lymphoblastoid cell viability; series mostly up to 92.2 µM;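 also: cells exposed to compound for 24 hr at 37 °C; plate controls were DMSO only for no effect and 92 µM tetraoctylammonium bromide for full effect; nearly all actives have a fitted effect of over 60% in size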
In short: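 Acute toxicity is measured as concentration-dependent loss of intracellular ATP in a human lymphoblastoid line treated 24 hours at 37 C. Luciferase luminescence quantifies ATP; AC50 values come from standard Hill-equation modelling.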

[11] = target: Peroxisome proliferator-activated receptor gamma (Homo sapiens) (UniProt P37231); assay: qHTS assay for small molecule antagonists of peroxisome proliferator-activated receptor gamma signaling (AID 588537; active = well fitted inhibition curve with a large enough effect in the signal ratio, with a control signal flat, not every such curve was filed as active; the % refers to the signal ratio;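 also: reporter cells co-stimulated with 50 nM rosiglitazone agonist during compound treatment; % of control where 0% means no effect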); settings: HEK293 PPARg-UAS-bla, beta-lactamase ratio, antagonist mode; series mostly up to 76.8 µM
In short: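 Inhibitors of agonist-stimulated UAS-bla reporter activity were sought in HEK293 cells; rosiglitazone (50 nM) defined full signal and DMSO baseline. Curves fitted to Hill model gave IC50 and efficacy.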

[12] = qHTS assay for small molecule agonists of retinoid X receptor alpha signaling (AID 588544; calls by dose curve;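 as to activation: 0% = DMSO basal wells and 100% = reference agonist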); settings: HEK293T RXRa-UAS-bla, beta-lactamase reporter, 18 h; 530 nm emission
[13] = target: Retinoic acid receptor RXR-alpha (Homo sapiens) (UniProt P19793); assay: as above; settings: HEK293T RXRa-UAS-bla, beta-lactamase reporter, 18 h; series mostly up to 76.7 µM
[14] = qHTS assay for small molecule activators of the nuclear factor-kappa B (NF-kB) signaling pathway (AID 651749; active = well fitted activation curve with a large enough effect in the signal ratio; the % refers to the signal ratio; also: % of control where 0% means no effect); settings: NF-kB-bla ME-180 cells, beta-lactamase FRET ratio, 16 h; stronger effect = higher value
In short: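 Stably transfected ME-180 line; NF-kB response element upstream of beta-lactamase. Treatment: compound or DMSO, 16 hr. Detection: fluorescent FRET substrate.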

[15] = qHTS assay for small molecule disruptors of the mitochondrial membrane potential - 1 hr assay (AID 651754; calls by dose curve; also: % is scaled to controls: 0 for no effect and ±100 for the full control effect; nearly all actives have a fitted effect of over 35% in size); settings: series mostly up to 92.2 µM
In short: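 Steps: seed HepG2 cells and let attach overnight; pin-transfer compound or vehicle; incubate 1 hr at 37C; add Mito-MPS dye for 30 min; read two-channel fluorescence for monomer and aggregate forms.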

[16] = target: Tumor necrosis factor (Homo sapiens) (UniProt P01375); assay: qHTS assay to identify small molecules that stimulate Tumor Necrosis Factor-alpha (TNF-alpha) secretion (AID 651757; active = well fitted curve in the direction sought with a large enough effect in the signal ratio; the % refers to the signal ratio; also: 0% is about no effect); settings: Human cells, HTRF 665/615 ratio; series mostly up to 92.2 µM
In short: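 Secreted TNF-alpha from compound-treated THP-1 cells (17 hrs, 37 C) was quantified with a homogeneous time-resolved fluorescence antibody assay.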

[17] = qHTS assay for small molecule agonists of the antioxidant response element (ARE) signaling pathway measured by Nrf2-dependant transcriptional activity (AID 720636; active = well fitted curve in the direction sought with a large enough effect in the repeat runs; an effect the other way counts as inactive or inconclusive;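 also: HepG2 cells with an ARE-driven luciferase reporter; % of control where 0% means no effect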); settings: ARE-luc HepG2, Nrf2 luciferase reporter, 16 h; series mostly up to 92.4 µM
In short: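 We exposed ARE-luc HepG2 cells, seeded in assay medium with 1% dialyzed FBS and allowed 6 hr to adhere, to test compounds overnight (16 hr, 37 C) before measuring luciferase with ONE-Glo.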

[18] = qHTS assay for small molecule antagonists of the retinoid-related orphan receptor gamma (ROR-gamma) signaling pathway - cell viability counter screen (AID 720652; active = well fitted curve in the direction sought with a large enough effect in the repeat runs; an effect the other way counts as inactive or inconclusive;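 also: CHO reporter cells with doxycycline-induced ROR-gamma expression; compound exposure lasted 16 hr before ATP read; % is scaled to controls: 0 for no effect and ±100 for the full control effect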); settings: RORgamma reporter cell line viability counter screen; series mostly up to 92.2 µM
In short: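 Cytotoxicity is quantified via intracellular ATP (CellTiter-Glo luminescence) in doxycycline-induced CHO ROR response element-luciferase reporter cells treated with compound for 16 hr at 37 C, 5% CO2.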

[19] = qHTS assay for small molecule activators of the human pregnane X receptor (PXR) signaling pathway (AID 720659; call rule not given here; also: 0% is about no effect); settings: DPX-2 HepG2 CYP3A4-luciferase, 24 h; series mostly up to 92.3 µM
[20] = qHTS assay for small molecule agonists of the antioxidant response element (ARE) signaling pathway (AID 651741; active = well fitted activation curve with a large enough effect in the signal ratio; the % refers to the signal ratio; also: potency is read from the fitted curve at half-maximal effect; as to activation: % of control where 0% means no effect); settings: HepG2 ARE-bla reporter, beta-lactamase FRET ratio, 16 h; series mostly up to 96 µM
In short: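 Seeding 2,000 ARE-bla HepG2 cells per well preceded a 5 h incubation at 37 C/5% CO2 and a 16 h compound exposure at 37 C. Beta-lactamase reporter activity was then quantified by fluorescence after 2 h with LiveBLAzer B/G FRET substrate.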

Phospholipid hydroperoxide glutathione peroxidase GPX4 (Homo sapiens), sequence (P36969 whole entry, looked up): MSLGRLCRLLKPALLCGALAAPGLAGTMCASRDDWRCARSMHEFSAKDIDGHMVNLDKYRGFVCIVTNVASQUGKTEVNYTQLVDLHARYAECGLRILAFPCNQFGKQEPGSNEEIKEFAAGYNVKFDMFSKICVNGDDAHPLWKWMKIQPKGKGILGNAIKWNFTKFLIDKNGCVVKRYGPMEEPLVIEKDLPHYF
Peroxisome proliferator-activated receptor gamma (Homo sapiens), sequence (P37231 whole entry, looked up): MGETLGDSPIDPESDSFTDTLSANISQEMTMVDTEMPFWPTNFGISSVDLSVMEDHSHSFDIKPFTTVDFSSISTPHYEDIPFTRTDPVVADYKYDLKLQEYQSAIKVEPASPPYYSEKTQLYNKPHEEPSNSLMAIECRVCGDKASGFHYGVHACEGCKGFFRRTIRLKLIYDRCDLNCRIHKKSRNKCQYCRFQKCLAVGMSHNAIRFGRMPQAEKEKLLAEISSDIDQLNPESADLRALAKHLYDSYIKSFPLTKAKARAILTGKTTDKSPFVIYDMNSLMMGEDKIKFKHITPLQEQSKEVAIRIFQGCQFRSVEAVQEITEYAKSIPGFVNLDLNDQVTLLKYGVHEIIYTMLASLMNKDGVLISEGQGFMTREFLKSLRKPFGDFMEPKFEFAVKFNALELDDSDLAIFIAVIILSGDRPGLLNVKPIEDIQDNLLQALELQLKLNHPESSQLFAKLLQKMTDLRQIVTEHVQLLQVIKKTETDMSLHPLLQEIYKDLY
Cytochrome P450 2D6 (Homo sapiens), sequence (P10635 whole entry, looked up): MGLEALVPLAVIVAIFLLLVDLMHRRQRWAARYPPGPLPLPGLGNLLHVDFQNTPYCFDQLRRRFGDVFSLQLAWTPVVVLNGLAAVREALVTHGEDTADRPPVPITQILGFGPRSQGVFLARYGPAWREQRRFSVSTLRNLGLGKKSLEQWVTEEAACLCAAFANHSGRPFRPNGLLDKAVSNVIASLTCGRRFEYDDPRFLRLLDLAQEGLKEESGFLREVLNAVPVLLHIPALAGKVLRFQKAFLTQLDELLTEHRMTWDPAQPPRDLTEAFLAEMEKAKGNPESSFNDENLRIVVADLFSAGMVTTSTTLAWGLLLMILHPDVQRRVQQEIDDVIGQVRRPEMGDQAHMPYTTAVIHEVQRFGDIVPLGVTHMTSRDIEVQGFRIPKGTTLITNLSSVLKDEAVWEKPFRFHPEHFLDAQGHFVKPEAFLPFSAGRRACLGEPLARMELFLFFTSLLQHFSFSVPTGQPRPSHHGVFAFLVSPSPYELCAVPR
Glutathione peroxidase 1 (Homo sapiens), sequence (P07203 whole entry, looked up): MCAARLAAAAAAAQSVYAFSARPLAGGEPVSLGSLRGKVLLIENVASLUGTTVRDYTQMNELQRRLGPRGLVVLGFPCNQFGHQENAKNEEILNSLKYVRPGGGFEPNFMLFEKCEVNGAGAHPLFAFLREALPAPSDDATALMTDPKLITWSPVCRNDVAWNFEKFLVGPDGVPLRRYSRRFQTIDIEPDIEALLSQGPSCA
Tumor necrosis factor (Homo sapiens), sequence (P01375 whole entry, looked up): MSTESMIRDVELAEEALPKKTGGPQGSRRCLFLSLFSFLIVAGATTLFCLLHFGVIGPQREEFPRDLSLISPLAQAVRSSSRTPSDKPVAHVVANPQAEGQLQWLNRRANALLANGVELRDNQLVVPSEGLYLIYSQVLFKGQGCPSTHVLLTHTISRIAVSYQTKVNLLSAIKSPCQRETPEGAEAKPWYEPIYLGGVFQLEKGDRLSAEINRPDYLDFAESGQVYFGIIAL
Retinoic acid receptor RXR-alpha (Homo sapiens), sequence (P19793 whole entry, looked up): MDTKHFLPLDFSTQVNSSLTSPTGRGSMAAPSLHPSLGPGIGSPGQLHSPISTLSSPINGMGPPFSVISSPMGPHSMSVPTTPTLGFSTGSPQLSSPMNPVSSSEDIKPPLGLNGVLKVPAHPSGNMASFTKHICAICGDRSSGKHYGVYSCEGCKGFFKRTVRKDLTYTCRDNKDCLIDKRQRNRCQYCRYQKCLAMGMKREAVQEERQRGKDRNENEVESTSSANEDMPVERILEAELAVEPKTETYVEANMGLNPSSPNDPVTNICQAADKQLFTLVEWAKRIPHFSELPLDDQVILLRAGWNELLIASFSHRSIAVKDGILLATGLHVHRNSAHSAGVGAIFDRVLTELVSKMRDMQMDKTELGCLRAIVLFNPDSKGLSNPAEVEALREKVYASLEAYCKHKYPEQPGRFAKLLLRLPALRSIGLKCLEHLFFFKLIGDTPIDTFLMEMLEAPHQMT

Cc1cccc(CNc2ncncc2-c2ccccc2C)c1
active: Potency [1] 3.98 µM

COc1ccccc1CNc1ncncc1-c1ccccc1C(F)(F)F
active: Potency [1] 2 µM

COc1ccc2[nH]cc(CCNc3ncnc4ccc(-c5ccoc5)cc34)c2c1
active: Potency [1] 5.01 µM

CCCCCC/C=C\CCCCCCCC(=O)O
active: Potency [3] 14.1 µM
inactive: Potency [2]

C=C(C)C1CC=C(C)C(O)C1 (configuration not stated)
inactive: Potency [4] | Potency [5] | Potency [6] | Potency [7] | Potency [8] | Potency [9] | Potency [10] | outcome [11] | outcome [13] | activation [14] -0.16% | Potency [15] | outcome [16] | Potency [17] | Potency [18] | outcome [19]
-1.36%: max response [12]

Cc1ncc(COP(=O)(O)O)c(C)c1O
inactive: Potency [2] | Potency [3]

COc1ccc2[nH]cc(CCNc3ncncc3-c3ccccc3C)c2c1
active: Potency [1] 1.26 µM

CC(=O)OC1CC2CCC1(C)C2(C)C (configuration not stated)
inactive: Potency [2] | Potency [3]

O=C(O)c1ccccc1
inactive: Potency [4] | Potency [5] | Potency [6] | Potency [7] | Potency [8] | Potency [9] | Potency [10] | outcome [11] | outcome [13] | Potency [20] | outcome [16] | Potency [17] | Potency [18] | outcome [19]
-9.66%: max response [12]

CC1(C)C2CCC1(C)C(O)C2 (configuration not stated)
inactive: Potency [2] | Potency [3]

C=CC(C)(CCC=C(C)C)OC(C)=O (configuration not stated)
inactive: outcome [11] | outcome [13] | Potency [20] | activation [14] -0.624% | Potency [17] | outcome [19]
-5.34%: max response [12]

CC1=C2[C@H](/C=C(\C)C(=O)O)CC[C@@H](C)[C@H]2CC1
inactive: Potency [4] | Potency [5] | Potency [6] | Potency [8] | activation [14] -1.71% | outcome [16] | Potency [17] | Potency [18] | outcome [19]

CC(C)=CCCC(C)=CCCC(C)=CCCC=C(C)CCC=C(C)CCC=C(C)C
inactive: Potency [3]

CCCCCCCCCCCCCC(=O)O
12.8% and -5.45%: max response [12]
inactive: Potency [4] | Potency [6] | Potency [7] | Potency [8] | Potency [9] | Potency [10] | outcome [11] | outcome [13] | Potency [20] | Potency [15] | outcome [16] | Potency [17] | Potency [18] | outcome [19]

C=CC(=C)CCC=C(C)C
1.9%: max response [12]
inactive: Potency [4] | Potency [5] | Potency [6] | Potency [7] | Potency [9] | Potency [10] | outcome [13] | Potency [20] | activation [14] -0.615% | Potency [15] | outcome [16] | Potency [17] | Potency [18] | outcome [19]

COc1cc(/C=C/c2ccccc2)oc(=O)c1
inactive: Potency [5] | Potency [6] | Potency [7] | Potency [9] | Potency [10] | outcome [11] | Potency [15]

COc1ccc(/C=C/c2cc(OC)cc(=O)o2)cc1
active: Potency [20] 1.88 µM
inactive: Potency [5] | Potency [7] | Potency [8] | Potency [9] | Potency [10] | activation [14] 1.78% | Potency [15] | Potency [18]

O=c1cc(-c2ccc(O)c(O)c2)oc2cc(O[C@@H]3O[C@@H](CO)[C@@H](O)[C@@H](O)[C@H]3O)cc(O)c12
inactive: Potency [1]
